Measurements published in the supplement of paper PMC10849652.
Of roughly 7,900 targets only a part is listed; those with a hit were picked by preference. About 0.6% of all pairs of compound and target were hits.

What was measured:
Assay in all cases: log2 fold change, soluble protein after heating vs DMSO (PISA); higher = thermal stabilisation; K562 cells, 10 uM, 30 min; active = over 0.2 and 3.5 SD of the protein, either way, in both replicates (recomputed)
[1] = compound: CS(=O)(=O)c1ccc(-c2cnc(N)c(C(=O)Nc3ccccc3)n2)cc1
Outline: (§1)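 Thermal stability values are relative to control samples and come from duplicates. They are expressed as log2 fold changes. For measurement, K562 cells (2×10^6 cells/mL) received 10 μM compound for 30 min, and aliquots were heated for 3 min over 48°C-58°C, pooled, and extracted at 4°C in PBS with 0.5% NP-40. Soluble protein, the supernatant after 21,000xg for 90 min, was quantified by TMTpro 16plex LC-MS/MS with equalised channel sums.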

[2] = compound: C[C@@H](Oc1cc(-c2cnn(C3CCNCC3)c2)cnc1N)c1c(Cl)ccc(F)c1Cl [crizotinib]
Outline: as §1

[3] = compound: C[C@@H]1COCCN1C2=NC(=NC(=C2)C3(CC3)S(=O)(=O)C)C4=C5C=CNC5=CC=C4
Outline: as §1

[4] = compound: C[C@H](C1=CC=C(C=C1)C(=O)NC2=C3C=CNC3=NC=C2)N
Outline: as §1

[5] = compound: C[C@H](Nc1ncnc2nc[nH]c12)c1cc2cccc(Cl)c2c(=O)n1-c1ccccc1 [duvelisib]
Outline: as §1

[6] = compound: Cc1cc(Nc2cc(CN3CCOCC3)c3nc(C)c(Cc4ccc(Cl)cc4F)n3n2)n[nH]1 [gandotinib]
Outline: as §1

[7] = compound: Cc1cc(Nc2cc(N3CCN(C)CC3)nc(Sc3ccc(NC(=O)C4CC4)cc3)n2)n[nH]1 [tozasertib]
Outline: as §1

[8] = compound: Cc1cc(SCc2sc(-c3ccc(C(F)(F)F)cc3)nc2C)ccc1OCC(=O)O
Outline: as §1

[9] = compound: Cc1ccc(-n2nc(C(C)(C)C)cc2NC(=O)Nc2ccc(OCCN3CCOCC3)c3ccccc23)cc1 [doramapimod]
Outline: as §1

[10] = compound: Cc1ccc(C(=O)N(CCCN)[C@@H](c2nc3cc(Cl)ccc3c(=O)n2Cc2ccccc2)C(C)C)cc1 [ispinesib]
Outline: as §1

[11] = compound: Cc1ccc(NC(=O)c2ccc(CN3CC[C@H](N(C)C)C3)c(C(F)(F)F)c2)cc1Nc1nccc(-c2cncnc2)n1 [bafetinib]
Outline: as §1

[12] = compound: Cc1cccc(CC(=O)N2CCc3c2ccc(-c2cn(C)c4ncnc(N)c24)c3F)n1
Outline: as §1

[13] = compound: Cc1cn(-c2cc(NC(=O)c3ccc(C)c(Nc4nccc(-c5cccnc5)n4)c3)cc(C(F)(F)F)c2)cn1 [nilotinib]
Outline: as §1

[14] = compound: Cc1nc(Nc2n[nH]c3c2CN(C(=O)N[C@H](CN(C)C)c2ccccc2)C3(C)C)c2sccc2n1
Outline: as §1

[15] = compound: Cc1nc(Nc2ncc(C(=O)Nc3c(C)cccc3Cl)s2)cc(N2CCN(CCO)CC2)n1 [dasatinib]
Outline: as §1

[16] = compound: Cc1ncc(-c2ccnc(Nc3ccc(S(C)(=O)=O)cc3)n2)n1C(C)C
Outline: as §1

[17] = compound: Cn1cc(-c2ccc3c(c2)CCN3C(=O)Cc2cccc(C(F)(F)F)c2)c2c(N)ncnc21
Outline: as §1

[18] = compound: Cn1cc(-c2ccc3nnc(C(F)(F)c4ccc5ncccc5c4)n3n2)cn1
Outline: as §1

[19] = compound: Cn1cncc1[C@@](N)(c1ccc(Cl)cc1)c1ccc2c(c1)c(-c1cccc(Cl)c1)cc(=O)n2C [tipifarnib]
Outline: as §1

[20] = compound: FC(F)(F)c1ccc(/C=C/c2nc(COc3ccc(CCCCn4ccnn4)cc3)co2)cc1 [mubritinib]
Outline: as §1

UniProt P51948, sequence (P51948 whole entry, looked up): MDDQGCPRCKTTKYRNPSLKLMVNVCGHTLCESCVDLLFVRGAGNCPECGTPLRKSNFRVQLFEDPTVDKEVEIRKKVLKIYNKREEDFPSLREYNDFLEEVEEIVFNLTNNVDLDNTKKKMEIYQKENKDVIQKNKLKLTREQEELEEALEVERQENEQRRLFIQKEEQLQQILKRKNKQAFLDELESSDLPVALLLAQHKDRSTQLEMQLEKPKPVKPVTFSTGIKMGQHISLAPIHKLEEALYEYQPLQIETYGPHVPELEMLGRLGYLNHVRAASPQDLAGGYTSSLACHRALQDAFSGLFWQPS
UniProt Q12986, sequence (Q12986 whole entry, looked up): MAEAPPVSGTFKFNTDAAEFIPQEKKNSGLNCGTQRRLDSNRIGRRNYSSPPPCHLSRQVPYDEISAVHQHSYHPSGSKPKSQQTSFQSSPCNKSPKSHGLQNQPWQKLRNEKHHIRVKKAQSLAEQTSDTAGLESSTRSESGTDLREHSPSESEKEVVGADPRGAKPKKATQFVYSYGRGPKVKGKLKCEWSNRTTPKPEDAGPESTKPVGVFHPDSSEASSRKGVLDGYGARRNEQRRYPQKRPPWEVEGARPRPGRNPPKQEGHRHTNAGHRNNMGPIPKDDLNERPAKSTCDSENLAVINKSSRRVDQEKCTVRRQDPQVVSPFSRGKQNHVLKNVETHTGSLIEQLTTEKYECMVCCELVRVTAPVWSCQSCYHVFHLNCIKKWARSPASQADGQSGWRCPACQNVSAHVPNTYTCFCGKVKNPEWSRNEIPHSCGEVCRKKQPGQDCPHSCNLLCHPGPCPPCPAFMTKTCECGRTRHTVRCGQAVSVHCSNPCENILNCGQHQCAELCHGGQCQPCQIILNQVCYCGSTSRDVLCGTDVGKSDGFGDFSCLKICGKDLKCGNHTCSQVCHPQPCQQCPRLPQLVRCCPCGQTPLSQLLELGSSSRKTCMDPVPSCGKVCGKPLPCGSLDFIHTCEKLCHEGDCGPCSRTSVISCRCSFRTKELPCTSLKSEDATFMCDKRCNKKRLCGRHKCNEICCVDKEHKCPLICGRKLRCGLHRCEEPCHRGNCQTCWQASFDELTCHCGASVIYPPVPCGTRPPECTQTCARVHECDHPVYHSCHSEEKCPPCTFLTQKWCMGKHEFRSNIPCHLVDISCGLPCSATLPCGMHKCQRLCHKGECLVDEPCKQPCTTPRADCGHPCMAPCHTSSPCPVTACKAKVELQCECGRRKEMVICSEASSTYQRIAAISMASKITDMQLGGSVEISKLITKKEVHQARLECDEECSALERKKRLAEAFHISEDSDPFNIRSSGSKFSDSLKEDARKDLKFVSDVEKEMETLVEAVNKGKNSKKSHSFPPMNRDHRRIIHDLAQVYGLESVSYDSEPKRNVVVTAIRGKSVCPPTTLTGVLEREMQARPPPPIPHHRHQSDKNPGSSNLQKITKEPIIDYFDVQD
UniProt Q9Y2X3, sequence (Q9Y2X3 whole entry, looked up): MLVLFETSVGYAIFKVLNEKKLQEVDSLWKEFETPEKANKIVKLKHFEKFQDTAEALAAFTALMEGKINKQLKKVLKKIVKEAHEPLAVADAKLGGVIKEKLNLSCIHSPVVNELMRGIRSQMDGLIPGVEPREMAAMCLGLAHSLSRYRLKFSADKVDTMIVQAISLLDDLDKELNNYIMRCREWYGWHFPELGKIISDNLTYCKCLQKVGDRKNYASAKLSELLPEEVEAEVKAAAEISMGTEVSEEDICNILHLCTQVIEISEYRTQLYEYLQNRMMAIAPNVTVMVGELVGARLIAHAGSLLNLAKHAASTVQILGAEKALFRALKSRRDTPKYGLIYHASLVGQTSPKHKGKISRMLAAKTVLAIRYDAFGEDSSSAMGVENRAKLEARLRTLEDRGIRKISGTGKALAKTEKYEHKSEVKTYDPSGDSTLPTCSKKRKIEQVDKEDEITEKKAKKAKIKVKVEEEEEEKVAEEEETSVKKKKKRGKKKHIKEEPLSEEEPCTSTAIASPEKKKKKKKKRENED
UniProt P30419, sequence (P30419 whole entry, looked up): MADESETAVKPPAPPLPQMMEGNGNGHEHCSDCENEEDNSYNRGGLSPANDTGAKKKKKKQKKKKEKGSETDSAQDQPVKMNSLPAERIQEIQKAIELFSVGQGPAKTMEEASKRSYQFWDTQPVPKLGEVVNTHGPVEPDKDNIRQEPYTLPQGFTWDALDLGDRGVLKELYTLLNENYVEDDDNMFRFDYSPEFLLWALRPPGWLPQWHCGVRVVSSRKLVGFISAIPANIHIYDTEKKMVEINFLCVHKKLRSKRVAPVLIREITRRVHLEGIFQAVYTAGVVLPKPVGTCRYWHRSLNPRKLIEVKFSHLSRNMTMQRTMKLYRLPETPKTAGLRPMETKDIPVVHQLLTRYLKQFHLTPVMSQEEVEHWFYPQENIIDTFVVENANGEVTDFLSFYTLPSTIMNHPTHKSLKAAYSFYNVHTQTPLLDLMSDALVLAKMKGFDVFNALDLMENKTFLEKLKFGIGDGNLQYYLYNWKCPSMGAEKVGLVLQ
UniProt Q96T76, sequence (Q96T76 whole entry, looked up): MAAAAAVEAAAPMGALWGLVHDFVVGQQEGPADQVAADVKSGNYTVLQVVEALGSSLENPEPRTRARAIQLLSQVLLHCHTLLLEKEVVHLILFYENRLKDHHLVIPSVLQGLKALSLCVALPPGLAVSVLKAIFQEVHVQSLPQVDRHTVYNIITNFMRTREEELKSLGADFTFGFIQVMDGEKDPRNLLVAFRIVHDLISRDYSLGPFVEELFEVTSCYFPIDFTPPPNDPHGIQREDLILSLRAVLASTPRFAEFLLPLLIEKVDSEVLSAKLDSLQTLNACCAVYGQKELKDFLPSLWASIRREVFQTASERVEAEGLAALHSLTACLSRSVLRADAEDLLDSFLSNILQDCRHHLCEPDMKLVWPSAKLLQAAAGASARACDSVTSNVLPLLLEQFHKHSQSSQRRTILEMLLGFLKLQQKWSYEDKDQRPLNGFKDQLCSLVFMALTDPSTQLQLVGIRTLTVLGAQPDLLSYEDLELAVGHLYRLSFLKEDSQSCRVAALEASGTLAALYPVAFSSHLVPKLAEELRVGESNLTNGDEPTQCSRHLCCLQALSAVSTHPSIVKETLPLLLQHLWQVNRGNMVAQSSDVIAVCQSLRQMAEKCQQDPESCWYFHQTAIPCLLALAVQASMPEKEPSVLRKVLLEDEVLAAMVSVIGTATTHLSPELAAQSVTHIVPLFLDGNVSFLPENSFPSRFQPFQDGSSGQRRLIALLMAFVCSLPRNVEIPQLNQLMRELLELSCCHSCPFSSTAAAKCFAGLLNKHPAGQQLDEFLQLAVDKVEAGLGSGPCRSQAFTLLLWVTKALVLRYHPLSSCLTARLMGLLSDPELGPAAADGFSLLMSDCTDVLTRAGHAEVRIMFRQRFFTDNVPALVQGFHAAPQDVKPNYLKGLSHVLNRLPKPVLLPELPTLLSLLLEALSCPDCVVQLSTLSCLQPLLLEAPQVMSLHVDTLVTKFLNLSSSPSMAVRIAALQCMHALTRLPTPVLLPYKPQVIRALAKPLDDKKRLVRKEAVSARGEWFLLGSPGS
UniProt Q96D46, sequence (Q96D46 whole entry, looked up): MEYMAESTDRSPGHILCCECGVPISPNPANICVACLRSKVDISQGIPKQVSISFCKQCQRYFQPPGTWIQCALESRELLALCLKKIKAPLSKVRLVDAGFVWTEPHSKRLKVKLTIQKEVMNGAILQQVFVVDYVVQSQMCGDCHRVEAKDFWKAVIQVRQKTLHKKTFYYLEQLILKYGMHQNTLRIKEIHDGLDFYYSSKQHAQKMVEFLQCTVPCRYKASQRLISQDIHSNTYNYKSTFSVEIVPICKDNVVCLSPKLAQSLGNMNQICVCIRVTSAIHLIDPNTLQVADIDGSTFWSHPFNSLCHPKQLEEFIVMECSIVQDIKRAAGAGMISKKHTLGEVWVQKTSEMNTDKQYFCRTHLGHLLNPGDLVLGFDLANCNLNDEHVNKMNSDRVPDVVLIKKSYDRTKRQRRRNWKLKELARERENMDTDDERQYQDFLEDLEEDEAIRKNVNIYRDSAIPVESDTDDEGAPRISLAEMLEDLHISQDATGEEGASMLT
UniProt Q8NI08, sequence (Q8NI08 whole entry, looked up): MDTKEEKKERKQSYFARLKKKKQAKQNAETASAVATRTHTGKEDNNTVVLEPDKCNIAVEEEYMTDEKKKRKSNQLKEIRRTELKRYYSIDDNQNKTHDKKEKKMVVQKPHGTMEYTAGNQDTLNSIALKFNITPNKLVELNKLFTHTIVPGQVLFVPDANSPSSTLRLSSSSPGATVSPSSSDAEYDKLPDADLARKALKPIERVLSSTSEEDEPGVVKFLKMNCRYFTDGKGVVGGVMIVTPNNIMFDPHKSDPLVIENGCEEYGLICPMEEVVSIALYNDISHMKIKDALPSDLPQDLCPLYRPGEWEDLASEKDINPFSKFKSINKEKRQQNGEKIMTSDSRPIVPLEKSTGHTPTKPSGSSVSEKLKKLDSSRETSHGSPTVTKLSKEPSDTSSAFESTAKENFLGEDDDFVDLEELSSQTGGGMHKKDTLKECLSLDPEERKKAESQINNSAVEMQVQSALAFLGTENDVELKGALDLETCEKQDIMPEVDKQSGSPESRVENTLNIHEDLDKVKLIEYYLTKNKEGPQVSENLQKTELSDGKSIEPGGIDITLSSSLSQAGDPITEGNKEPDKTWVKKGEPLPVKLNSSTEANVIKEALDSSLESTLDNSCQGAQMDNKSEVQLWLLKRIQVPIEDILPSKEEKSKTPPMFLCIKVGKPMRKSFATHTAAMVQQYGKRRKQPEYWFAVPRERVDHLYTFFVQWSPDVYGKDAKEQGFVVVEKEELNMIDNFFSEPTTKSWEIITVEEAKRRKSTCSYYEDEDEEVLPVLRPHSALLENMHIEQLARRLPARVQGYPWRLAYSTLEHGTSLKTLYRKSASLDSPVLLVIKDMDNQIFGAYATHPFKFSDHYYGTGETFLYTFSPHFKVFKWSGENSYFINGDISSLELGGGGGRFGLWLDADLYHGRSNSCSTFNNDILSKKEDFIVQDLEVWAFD

Target	log2 fold change [1]	log2 fold change [2]	log2 fold change [3]	log2 fold change [4]	log2 fold change [5]	log2 fold change [6]	log2 fold change [7]	log2 fold change [8]	log2 fold change [9]	log2 fold change [10]	log2 fold change [11]	log2 fold change [12]	log2 fold change [13]	log2 fold change [14]	log2 fold change [15]	log2 fold change [16]	log2 fold change [17]	log2 fold change [18]	log2 fold change [19]	log2 fold change [20]
NDUFB8 (UniProt O95169)	0.035 (inactive)	0.09 (inactive)	-0.015 (inactive)	-0.001 (inactive)	0.161 (inactive)	0.045 (inactive)	0.028 (inactive)	0.078 (inactive)	-0.057 (inactive)	0.123 (inactive)	-0.029 (inactive)	-0.002 (inactive)	0.015 (inactive)	0.027 (inactive)	0.056 (inactive)	-0.04 (inactive)	-0.08 (inactive)	0.154 (inactive)	0.071 (inactive)	0.027 (inactive)
MNAT1 (UniProt P51948)	0.007 (inactive)	0.02 (inactive)	-0.068 (inactive)	-0.036 (inactive)	0.007 (inactive)	0.024 (inactive)	0.015 (inactive)	0.005 (inactive)	-0.057 (inactive)	0.089 (inactive)	-0.072 (inactive)	0.011 (inactive)	-0.033 (inactive)	0.023 (inactive)	-0.002 (inactive)	-0.031 (inactive)	0.018 (inactive)	0 (inactive)	0.025 (inactive)	0.032 (inactive)
OTUD6B (UniProt Q8N6M0)	0.013 (inactive)	-0.146 (inactive)	0.024 (inactive)	0 (inactive)	-0.02 (inactive)	-0.086 (inactive)	0.055 (inactive)	0.122 (inactive)	0.009 (inactive)	-0.165 (inactive)	-0.014 (inactive)	0.105 (inactive)	-0.114 (inactive)	-0.067 (inactive)	-0.142 (inactive)	-0.031 (inactive)	0.044 (inactive)	0.067 (inactive)	-0.039 (inactive)	-0.02 (inactive)
NCOA7 (UniProt Q8NI08)	-0.003 (inactive)	-0.17 (inactive)	0.012 (inactive)	-0.034 (inactive)	0.091 (inactive)	-0.238 (active)	-0.052 (inactive)	0.031 (inactive)	0.082 (inactive)	-0.037 (inactive)	-0.017 (inactive)	0.154 (inactive)	-0.044 (inactive)	-0.046 (inactive)	-0.144 (inactive)	-0.039 (inactive)	0.085 (inactive)	0.004 (inactive)	-0.125 (inactive)	0.054 (inactive)
NMD3 (UniProt Q96D46)	0.094 (inactive)	0.003 (inactive)	0.122 (inactive)	-0.179 (inactive)	0.064 (inactive)	0.007 (inactive)	-0.007 (inactive)	0.03 (inactive)	-0.013 (inactive)	0.139 (inactive)	0.071 (inactive)	0.03 (inactive)	0.025 (inactive)	0.316 (active)	0.014 (inactive)	0.123 (inactive)	0.083 (inactive)	0.028 (inactive)	-0.107 (inactive)	0.083 (inactive)
NCAPD2 (UniProt Q15021)	0.018 (inactive)	-0.024 (inactive)	0.004 (inactive)	0.093 (inactive)	0.035 (inactive)	-0.077 (inactive)	0.092 (inactive)	0.109 (inactive)	-0.049 (inactive)	-0.029 (inactive)	0.03 (inactive)	0.045 (inactive)	-0.078 (inactive)	-0.071 (inactive)	-0.159 (inactive)	0.08 (inactive)	-0.035 (inactive)	0.018 (inactive)	-0.148 (inactive)	0.033 (inactive)
MRPL50 (UniProt Q8N5N7)	-0.031 (inactive)	0.133 (inactive)	0.045 (inactive)	-0.045 (inactive)	-0.016 (inactive)	0.04 (inactive)	0.042 (inactive)	0.104 (inactive)	0.092 (inactive)	0.199 (inactive)	-0.079 (inactive)	-0.035 (inactive)	0.008 (inactive)	0.114 (inactive)	0.183 (inactive)	-0.064 (inactive)	0.022 (inactive)	0.117 (inactive)	-0.163 (inactive)	-0.039 (inactive)
MPHOSPH10 (UniProt O00566)	-0.083 (inactive)	0.026 (inactive)	-0.25 (inactive)	0.353 (inactive)	-0.047 (inactive)	0.189 (inactive)	0.016 (inactive)	-0.046 (inactive)	0.049 (inactive)	-0.023 (inactive)	0.137 (inactive)	-0.045 (inactive)	-0.055 (inactive)	-0.028 (inactive)	0.138 (inactive)	-0.199 (inactive)	-0.259 (inactive)	-0.001 (inactive)	0.246 (inactive)	-0.069 (inactive)
NOP56 (UniProt O00567)	-0.101 (inactive)	-0.103 (inactive)	-0.338 (inactive)	0.285 (inactive)	-0.022 (inactive)	0.064 (inactive)	-0.043 (inactive)	0 (inactive)	0.178 (inactive)	0.162 (inactive)	0.225 (inactive)	-0.099 (inactive)	0.098 (inactive)	-0.018 (inactive)	0.204 (inactive)	-0.026 (inactive)	-0.371 (inactive)	-0.18 (inactive)	0.201 (inactive)	-0.164 (inactive)
MRPS5 (UniProt P82675)	0.123 (inactive)	-0.061 (inactive)	0.125 (inactive)	0.169 (inactive)	0.016 (inactive)	-0.08 (inactive)	-0.065 (inactive)	0.131 (inactive)	0.071 (inactive)	-0.451 (active)	0.153 (inactive)	0.159 (inactive)	-0.287 (inactive)	0.118 (inactive)	-0.073 (inactive)	0.067 (inactive)	0.039 (inactive)	0.087 (inactive)	-0.13 (inactive)	0.22 (inactive)
NMT1 (UniProt P30419)	0.085 (inactive)	-0.17 (inactive)	-0.058 (inactive)	-0.032 (inactive)	-0.003 (inactive)	0.066 (inactive)	-0.012 (inactive)	-0.003 (inactive)	0 (inactive)	-0.164 (inactive)	0.064 (inactive)	-0.026 (inactive)	0.049 (inactive)	0.06 (inactive)	-0.012 (inactive)	-0.003 (inactive)	0.026 (inactive)	-0.001 (inactive)	-0.026 (inactive)	0.076 (inactive)
OAT (UniProt P04181)	-0.003 (inactive)	-0.123 (inactive)	0.053 (inactive)	-0.083 (inactive)	0.032 (inactive)	-0.03 (inactive)	-0.102 (inactive)	0.018 (inactive)	0.037 (inactive)	-0.233 (active)	-0.038 (inactive)	-0.018 (inactive)	0.036 (inactive)	-0.021 (inactive)	-0.109 (inactive)	-0.073 (inactive)	0.026 (inactive)	0.061 (inactive)	-0.004 (inactive)	0.002 (inactive)
NFX1 (UniProt Q12986)	-0.024 (inactive)	-0.232 (inactive)	-0.315 (inactive)	0.09 (inactive)	0.172 (inactive)	0.21 (inactive)	-0.008 (inactive)	-0.164 (inactive)	0.293 (inactive)	-0.202 (inactive)	-0.044 (inactive)	-0.026 (inactive)	-0.042 (inactive)	0.075 (inactive)	0.085 (inactive)	-0.011 (inactive)	0.07 (inactive)	-0.15 (inactive)	0.131 (inactive)	-0.096 (inactive)
NOP58 (UniProt Q9Y2X3)	0.006 (inactive)	0.047 (inactive)	-0.061 (inactive)	0.242 (inactive)	0.004 (inactive)	0.121 (inactive)	0.025 (inactive)	-0.001 (inactive)	0.098 (inactive)	0.103 (inactive)	0.146 (inactive)	-0.154 (inactive)	0.03 (inactive)	-0.194 (inactive)	0.266 (inactive)	-0.142 (inactive)	-0.194 (inactive)	-0.093 (inactive)	0.067 (inactive)	-0.071 (inactive)
MMS19 isoform 8 (UniProt Q96T76)	0.002 (inactive)	-0.156 (inactive)	0.023 (inactive)	0.053 (inactive)	0.044 (inactive)	-0.129 (inactive)	0.051 (inactive)	0.103 (inactive)	0.033 (inactive)	-0.035 (inactive)	-0.014 (inactive)	0.092 (inactive)	-0.038 (inactive)	-0.027 (inactive)	-0.205 (inactive)	-0.002 (inactive)	-0.021 (inactive)	0.02 (inactive)	-0.055 (inactive)	-0.019 (inactive)
